Screening data (PubChem BioAssay)
A selection: hits, their analogues and other compounds. The true share with any hit is near 4.1%.
hgDAF12 agonist – agonists of H. glycines DAF-12 nuclear receptor | AID 687014 | 370,000 compounds, 1.8% hits | activation, % at 6.8 µM | HEK293 GAL4-hgDAF12 UAS-luciferase reporter, agonist luminescence; normalized to butyrate control;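 active = activation above a cutoff set at the mean of all screened compounds plus 3 SD, cut at about 10% in these data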
DAX1 inh-1 – NR0B1 (DAX1) inhibition; inhibition, % at 6.75 µM; HEK293 Gal4-DAX1 luciferase reporter, luminescence; AID 504766; 340,000 compounds, 0.99% hits; P51843;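 active = inhibition above the mean over all tested compounds plus 3 SD, cut at about 4.2% in these data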;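 note: inhibition shows as a rise in luminescence from relieved DAX1 repression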
Target sequence (P51843 207-470 limits assumed): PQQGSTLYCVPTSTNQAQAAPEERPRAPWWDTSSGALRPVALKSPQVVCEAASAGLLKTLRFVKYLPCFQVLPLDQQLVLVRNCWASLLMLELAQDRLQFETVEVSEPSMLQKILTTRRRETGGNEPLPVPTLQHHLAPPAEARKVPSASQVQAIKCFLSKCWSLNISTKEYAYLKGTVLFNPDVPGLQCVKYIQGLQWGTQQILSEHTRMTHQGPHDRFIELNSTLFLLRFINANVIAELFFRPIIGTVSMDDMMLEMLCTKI
ssDAF-12 act – S. stercoralis DAF-12 activation, primary screen | activation, % at 6.8 µM | 370,000 compounds, 1% hits | AID 652126 | HEK293 ssDAF-12/GRIP1 lit1-tk-luc reporter, luminescence; % of 3 µM dafachronic acid response;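 active = activation above the mean over all tested compounds plus 3 SD, cut at about 0.9% in these data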
hcDAF-12 act – activates DAF-12 receptor from parasite H. contortus. HEK293 hcDAF-12 lit1-tk-luc reporter, luminescence; 0% DMSO, 100% Δ7-dafachronic acid. activation, % at 6.8 µM. 370,000 compounds, 1.4% hits;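 active = activation above the mean of all tested compounds plus 3 SD, cut at about 5.5% in these data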
DAX1 inh-2 – inhibitors of DAX1 repression of SF-1 activated StAR promoter; inhibition, % at 6.8 µM; 370,000 compounds, 1.1% hits; HEK293T StAR-luciferase reporter, SF-1/DAX-1 repression relief; AID 652010;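 active = inhibition above the mean over all tested compounds plus 3 SD, cut at about 3.6% in these data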;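 note: higher inhibition means more luminescence from relief of DAX-1 repression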
A number is an active result.

What do the screens show for `Cc1ccc(-n2c(SCC(=O)Nc3ccc(S(=O)(=O)Nc4cc(C)nc(C)n4)cc3)nnc2-c2cccs2)cc1`?
hgDAF12 agonist: inactive; ssDAF-12 act: inactive; hcDAF-12 act: inactive; DAX1 inh-2: inactive

What do the screens show for `O=C1/C(=C\c2ccc([N+](=O)[O-])cc2)CCc2ccccc21`?
hgDAF12 agonist: 11; DAX1 inh-1: inactive; ssDAF-12 act: inactive; hcDAF-12 act: inactive; DAX1 inh-2: inactive

How did O=C(Nc1ccc(Cl)cc1Cl)c1cc2ccccc2o1 do in these assays?
hgDAF12 agonist: inactive; DAX1 inh-1: inactive; ssDAF-12 act: 2.2; hcDAF-12 act: inactive; DAX1 inh-2: inactive

What do the screens show for `COC(=O)[C@@H]1N=C(c2ccc(OC)cc2)O[C@]12C(=O)N(Cc1cn(Cc3ccccc3)nn1)c1cccc(Cl)c12`?
hgDAF12 agonist: inactive; ssDAF-12 act: inactive; hcDAF-12 act: inactive; DAX1 inh-2: inactive

Results for Cc1cccc(C)c1NC(=O)C1(C)CSCC(=O)N1CCCn1ccnc1 (centres undefined) ?
hgDAF12 agonist: inactive; ssDAF-12 act: 2.1; hcDAF-12 act: inactive; DAX1 inh-2: inactive

What do the screens show for `CCN(Cc1ccncc1)C(=O)c1cc(COc2ccc(C)c(C)c2)on1`?
hgDAF12 agonist: inactive; DAX1 inh-1: inactive; ssDAF-12 act: inactive; hcDAF-12 act: inactive; DAX1 inh-2: inactive

What do the screens show for `CS(=O)(=O)Nc1ccc(C(=O)NCCc2ccccc2)cc1`?
hgDAF12 agonist: 11; DAX1 inh-1: inactive; ssDAF-12 act: inactive; hcDAF-12 act: inactive; DAX1 inh-2: inactive

How did CC(C)c1ccc(NC(=O)Nc2cc3sccc3n2C)cc1 do in these assays?
hgDAF12 agonist: inactive; DAX1 inh-1: inactive; ssDAF-12 act: inactive; hcDAF-12 act: 6.0; DAX1 inh-2: inactive

How did N#C/C(=N/Nc1ccccc1F)C(=N)N1CCOCC1 do in these assays?
hgDAF12 agonist: inactive; DAX1 inh-1: inactive; ssDAF-12 act: inactive; hcDAF-12 act: inactive; DAX1 inh-2: inactive

How did CS(=O)(=O)Cc1ccc(C(=O)NC2CCN(Cc3ccccc3)C2)cc1 (centres undefined) do in these assays?
hgDAF12 agonist: inactive; DAX1 inh-1: 4.2; ssDAF-12 act: inactive; hcDAF-12 act: inactive; DAX1 inh-2: inactive

How did Nc1cc(N)nc(SCc2ccccc2)n1 do in these assays?
hgDAF12 agonist: inactive; DAX1 inh-1: inactive; ssDAF-12 act: inactive; hcDAF-12 act: inactive; DAX1 inh-2: inactive

How did Cc1cc(C)c[n+](CC(=O)c2c(C)cc(C)c([N+](=O)[O-])c2C)c1 do in these assays?
hgDAF12 agonist: inactive; DAX1 inh-1: inactive; ssDAF-12 act: inactive; hcDAF-12 act: inactive; DAX1 inh-2: inactive

What do the screens show for `COc1cccc(OC(C)CCN2CCC(C(O)(c3ccccc3)c3ccccc3)CC2)c1` (centres undefined)?
hgDAF12 agonist: inactive; ssDAF-12 act: 0.9; hcDAF-12 act: inactive; DAX1 inh-2: inactive

How did O=C(O)c1[nH]c2ccccc2c1NS(=O)(=O)Cc1ccccc1 do in these assays?
hgDAF12 agonist: inactive; DAX1 inh-1: inactive; ssDAF-12 act: inactive; hcDAF-12 act: 6.0; DAX1 inh-2: inactive

How did Cc1c(C(N)=O)c(N)c(C(=O)c2ccccc2)n1-c1ccccc1 do in these assays?
hgDAF12 agonist: inactive; DAX1 inh-1: 5.0; ssDAF-12 act: inactive; hcDAF-12 act: inactive; DAX1 inh-2: inactive

Results for COC(=O)c1c(C)[nH]c(C=O)c1-c1ccccc1 ?
hgDAF12 agonist: inactive; ssDAF-12 act: inactive; hcDAF-12 act: inactive; DAX1 inh-2: inactive

How did CCc1ccc(OCC(=O)Nc2nnc(-c3ccco3)s2)cc1 do in these assays?
hgDAF12 agonist: inactive; DAX1 inh-1: inactive; ssDAF-12 act: inactive; hcDAF-12 act: inactive; DAX1 inh-2: 4.4

What do the screens show for `CN(C)S(=O)(=O)c1ccc(-c2cn3ccccc3n2)cc1`?
hgDAF12 agonist: inactive; DAX1 inh-1: inactive; ssDAF-12 act: inactive; hcDAF-12 act: inactive; DAX1 inh-2: inactive

How did CCCCNCc1cc2ccccc2o1 do in these assays?
hgDAF12 agonist: inactive; DAX1 inh-1: 4.5; ssDAF-12 act: inactive; hcDAF-12 act: inactive; DAX1 inh-2: inactive

Results for COc1ccc(C(=O)N[C@H](C(=O)Nc2nc3c(s2)CCCC3)C(C)C)cc1 ?
hgDAF12 agonist: inactive; DAX1 inh-1: inactive; ssDAF-12 act: inactive; hcDAF-12 act: inactive; DAX1 inh-2: inactive

Results for Cc1cccc(Cn2cc(CN3CC(N(C)CCCOC(=O)c4cc5ccccc5o4)CS3(=O)=O)nn2)c1 (centres undefined) ?
hgDAF12 agonist: inactive; ssDAF-12 act: inactive; hcDAF-12 act: inactive; DAX1 inh-2: inactive

Results for CCN(CC)c1ccc(NC(=S)NCC2CCCO2)cc1 (centres undefined) ?
hgDAF12 agonist: inactive; DAX1 inh-1: inactive; ssDAF-12 act: inactive; hcDAF-12 act: inactive; DAX1 inh-2: 4.4

What do the screens show for `C[C@@H]1CN([C@H](C)CO)C(=O)c2c(c3ccccc3n2C)-c2ccccc2CO[C@H]1CN(C)C(=O)c1cc(Cl)cc(Cl)c1`?
hgDAF12 agonist: inactive; DAX1 inh-1: 4.3; ssDAF-12 act: inactive; hcDAF-12 act: inactive; DAX1 inh-2: inactive

Results for CN(C)/N=C/c1c(O)ccc2ccccc12 ?
hgDAF12 agonist: inactive; DAX1 inh-1: inactive; ssDAF-12 act: inactive; hcDAF-12 act: inactive; DAX1 inh-2: inactive

How did C=CCNC(=O)c1cc2sccc2n1C do in these assays?
hgDAF12 agonist: inactive; DAX1 inh-1: inactive; ssDAF-12 act: inactive; hcDAF-12 act: inactive; DAX1 inh-2: inactive

Results for CCOC(=O)CON1C(=O)C(C)(C)N(OCC(=O)OCC)C(=O)C1(C)C ?
hgDAF12 agonist: inactive; DAX1 inh-1: inactive; ssDAF-12 act: 1.0; hcDAF-12 act: inactive; DAX1 inh-2: inactive

What do the screens show for `Nc1ccc(Cl)c[n+]1Cc1cccc2cccnc12`?
hgDAF12 agonist: inactive; DAX1 inh-1: inactive; ssDAF-12 act: inactive; hcDAF-12 act: 5.8; DAX1 inh-2: inactive

What do the screens show for `Cc1cc(C(=O)Nc2sc3c(c2C#N)CCC3)no1`?
hgDAF12 agonist: inactive; DAX1 inh-1: inactive; ssDAF-12 act: inactive; hcDAF-12 act: inactive; DAX1 inh-2: inactive

Results for Cc1noc(C)c1CSc1nc2ccccc2[nH]1 ?
hgDAF12 agonist: inactive; DAX1 inh-1: inactive; ssDAF-12 act: inactive; hcDAF-12 act: inactive; DAX1 inh-2: inactive

Results for COC(=O)[C@]12C[C@H](CC(=O)NCc3ccc(C)o3)C(=O)N(Cc3ccccc3)C1=C[C@H](COCc1ccccc1)O[C@@H]2C ?
hgDAF12 agonist: inactive; ssDAF-12 act: inactive; hcDAF-12 act: inactive; DAX1 inh-2: inactive

What do the screens show for `COc1cccc(CNC(=O)C2CCN(S(=O)(=O)c3ccc4c(c3)CCC(=O)N4)CC2)c1`?
hgDAF12 agonist: inactive; DAX1 inh-1: 5.0; ssDAF-12 act: inactive; hcDAF-12 act: inactive; DAX1 inh-2: inactive
